Drawing on PubChem BioAssay AID1259422 (The Scripps Research Institute Molecular Screening Center, 2018), this text covers inhibition for 61 compounds.

Among all 640,000 compounds or so, about 9,300 (1.5%) were called active. Cut-off read from the data, not from the text of the source: active = inhibition above about 32%; inactive = the rest. Shown is part of a subset that was picked to be rich in actives.

The assay is described as follows: TEAD-YAP interaction inhibition, primary screen, TEAD-YAP interaction inhibitor project, luminescence, HEK-TIYL cells (AID 1259422).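 Note: 0% = median of test compound wells and 100% = reference inhibitor wells.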 The following applies: TEAD-Gal4/YAP UAS-luciferase luminescence, at 9.12 µM, stronger effect = higher value.
As to `Cc1c(C(=O)N/N=C/c2cccc([N+](=O)[O-])c2)nnn1-c1nonc1N`, the inhibition is -6.33% (inactive).

As for `COc1ccc(C2=N/C(=C\c3cc(OC)c(OC)c(OC)c3)C(=O)O2)c(Cl)c1`, the inhibition was -1.56% (inactive).

Turning to `O=C(CSc1nnc2ncccn12)N1CCCc2ccccc21`, the inhibition was -3.81% (inactive).

Turning to `CC(=O)N1c2ccc(NC(=O)c3ccccc3)cc2C(C)(c2ccc(C)cc2)CC1(C)C` (stereo unspecified), the inhibition was 13.9% (inactive).

Take `O=C(Nc1ccc(Br)cn1)c1ccccc1Cl`: the inhibition is -0.48% (inactive).

As to `COc1cccc(C(=O)NC(=S)Nc2cccc(C(=O)O)c2)c1`, the inhibition was 30.7% (inactive).

`Oc1c(C(Nc2ccccn2)c2cccnc2)ccc2cccnc12` (stereo unspecified): the inhibition is 14.9% (inactive).

For `COc1cc(OC)cc(C(=O)N/N=C(\C)CC(=O)NC2CCCCCCC2)c1`, the inhibition is 54.5% (active).

Consider `Cc1cc(NC(=O)CSc2nc3cc4c(cc3cc2C#N)OCCO4)no1`, for which the inhibition is 2.38% (inactive).

With `CC(=O)Nc1ccc(CN2CCOCC2)cc1`, the inhibition was -2.53% (inactive).

For the compound `CCc1cc(C)cc(OCC(O)Cn2c(C)nc3ccccc32)c1` (stereo unspecified), the inhibition is 26.7% (inactive).

As to `O=C(c1n[nH]c(=O)c2ccccc12)N1CCN(Cc2ccccc2)CC1`, the inhibition is -7.02% (inactive).

With `COC(=O)c1cc2occc2n1CC(=O)N(C)c1ccccc1`, the inhibition is 4.95% (inactive).

Turning to `CNC(=O)c1cc(F)ccc1Nc1cc(Nc2ccc3c(c2)CCC(=O)N3)ncc1C(F)(F)F`, the inhibition was 78.9% (active).

Take `O=C(N/N=C/c1ccc2c(c1)OCO2)C12CC3CC(CC(C3)C1)C2`: the inhibition was -46.5% (inactive).

On to `CCCN1C(=O)c2ccccc2NC1c1ccc(OC)c(COc2ccc(Cl)cc2)c1` (stereo unspecified), for which the inhibition is 1.41% (inactive).

Consider `COc1ccc(N2C(=O)CC(NNC(=O)c3ccccc3O)C2=O)cc1` (stereo unspecified), for which the inhibition is 8.23% (inactive).

In the case of `C=CCn1c(SCC(=O)c2ccc(OC)c(C)c2)nnc1-c1ccncc1`, the inhibition is 4.75% (inactive).

As for `CCN(Cc1ccccc1)S(=O)(=O)c1ccc(F)c(C(=O)Nc2ccc(C)cc2)c1`, the inhibition was -16.5% (inactive).

Turning to `CC(=O)Nc1ccc(C(=O)N2CCN(c3cccc(Cl)c3)CC2)cc1`, the inhibition was -15.7% (inactive).

As for `Cc1cccc(-n2nc3c(c2NC(=O)c2ccc4c(c2)OCO4)CSC3)c1C`, the inhibition is 3.84% (inactive).

As for `CCN(CC)C(=O)C1CCCN(c2nc(Nc3ccc(NC(C)=O)cc3)c3ncn(-c4ccsc4)c3n2)C1` (stereo unspecified), the inhibition was 24.3% (inactive).

Regarding `CCC1CN(Cc2cn(CC)nc2C)Cc2cc(OC)ccc2O1` (stereo unspecified), the inhibition was 4.73% (inactive).

With `CCC(=O)Nc1ccc(-c2nc3ccccc3o2)cc1`, the inhibition is 3.84% (inactive).

With `COc1ccc(-n2nc3cc(C)c(NC(=O)c4ccccc4I)cc3n2)cc1`, the inhibition was -23.3% (inactive).

Regarding `CN(C(=O)Cn1nc2c3ccccc3nc(C3CC3)n2c1=O)C1CCCCC1`, the inhibition was -4.4% (inactive).

`CCOC(=O)C1=CN(Cc2ccc(Cl)cc2)C=C(C(=O)OCC)C1c1cccc(OCc2ccccc2)c1`: the inhibition was 5.47% (inactive).

In the case of `CCOc1ccccc1C(=O)Nc1c(C(=O)Nc2ccccc2F)oc2cccnc12`, the inhibition is 41.9% (active).

On to `C=CCNS(=O)(=O)c1cc(C(=O)Nc2ccccc2C(F)(F)F)ccc1F`, for which the inhibition is -7.91% (inactive).

As to `Cc1cc(C)nc(NC(N)=NCCC(C)C)n1`, the inhibition was 6.21% (inactive).

On to `COc1ccccc1OCC(=O)Nc1ncc(Cc2cccc(C)c2)s1`, for which the inhibition was 3.43% (inactive).

For `O=S(=O)(/C=C/c1ccccc1)N1CCN(CC(O)COCc2ccccc2)CC1` (stereo unspecified), the inhibition was 1.15% (inactive).

As to `O=C(c1cc(-c2ccc(Cl)cc2)nc2ccccc12)N1CCN(c2ccc([N+](=O)[O-])cc2)CC1`, the inhibition was 3.06% (inactive).

For the compound `CCn1ccc(C(=O)Nc2sccc2C(=O)NC)n1`, the inhibition is 10.4% (inactive).

In the case of `CC(=O)Nc1sc(C)c(C)c1-c1nc2ccccc2s1`, the inhibition is -2.29% (inactive).

In the case of `Cc1c(C(c2ccc3c(c2)OCCO3)c2c(C)n(C)n(-c3ccccc3)c2=O)c(=O)n(-c2ccccc2)n1C`, the inhibition is 1.2% (inactive).

For the compound `CCOc1ccc(-n2cc(-c3ccccc3)c3c(N4CCCC(C)C4)ncnc32)cc1` (stereo unspecified), the inhibition was -7.09% (inactive).

In the case of `COc1ccc(C(=O)Nc2nc(C)cs2)c(OC)n1`, the inhibition was 89.4% (active).

Turning to `CCN(CC)CCNC(=O)c1ccc(Nc2cc(Nc3ccccc3C(=O)NC)c(C(F)(F)F)cn2)nc1`, the inhibition is 96.8% (active).

As to `COC(=O)c1ccccc1NC1=C/C(=N/S(=O)(=O)c2ccccc2)c2ccccc2C1=O`, the inhibition is 5.16% (inactive).

As to `O=C(Nc1ccc2c3c(cccc13)CC2)c1cc([N+](=O)[O-])ccc1Br`, the inhibition was 59.8% (active).

As to `CCOC(=O)C1=C(NC(=S)NC(=O)c2ccccc2)c2ccccc2CC1(CC)CC`, the inhibition was 51.5% (active).

In the case of `Cc1ccc2c(c1)NC(=O)C(CC(=O)NCCN(C)C1CCCCC1)O2` (stereo unspecified), the inhibition was -13.3% (inactive).

Consider `COC(=O)C1=C(C)NC2=C(C(=O)CC(c3ccccc3)C2)C1c1ccc(C)cc1` (stereo unspecified), for which the inhibition was 2.81% (inactive).

With `CCOc1ccc(-c2cc(C(=O)N/N=C/c3c[nH]c4ccccc34)[nH]n2)cc1`, the inhibition is 55.9% (active).

In the case of `CCOc1ccc2c(=O)c(-c3ccc4c(c3)OCCCO4)c(C)oc2c1`, the inhibition was -7.66% (inactive).

Take `Cc1nnc(NC(=O)CSc2nc(C(C)C)ccc2C#N)s1`: the inhibition is 62.8% (active).

As for `O=c1oc2ccccc2cc1-c1nnc(-c2ccccc2)o1`, the inhibition is -51.9% (inactive).

Regarding `C=Cc1ccc(Cn2c(C(=O)O)c(CNCc3ccccc3OC)c3ccccc32)cc1`, the inhibition was 14.2% (inactive).

With `COCCNC(=O)c1sc2nc(C)nc(N3CCCCC3)c2c1C`, the inhibition was 8.3% (inactive).

Regarding `CC(C)n1cnc2c(NCCc3ccc(O)cc3)nc(Nc3cnccn3)nc21`, the inhibition is 36.5% (active).

Turning to `COc1ccc(OC)c(C(=O)COc2ccc(Br)cc2C#N)c1`, the inhibition was 52.8% (active).

On to `CCCCOC(=O)c1cc(-c2ccc(OC)cc2)nc2ccc(Br)cc12`, for which the inhibition is 0.12% (inactive).

For `CCOC(=O)c1ccccc1Nc1nc(-c2ccc(OC)cc2)no1`, the inhibition is 8.95% (inactive).

Take `COc1ccc(S(=O)(=O)Nc2ccc3oc(C)c(C(C)=O)c3c2)cc1`: the inhibition is 54.7% (active).

Consider `O=C(Nc1ccc(F)cc1)c1cc(-c2ccncc2)nc2ccccc12`, for which the inhibition is -1.35% (inactive).

Turning to `CCc1ccc2c(c1)NC(=O)C2(CC)c1ccc2c(c1)OCO2` (stereo unspecified), the inhibition is -7.41% (inactive).

Regarding `CCOC(=O)c1ccc(NC(=O)c2ccc(C#N)cc2F)cc1`, the inhibition was -1.23% (inactive).

For `Cc1occc1C(=O)Nc1cccc(F)c1`, the inhibition was -4.37% (inactive).

Turning to `Cc1ccccc1C1=NN2C(=N)/C(=C/c3c(C)nn(-c4ccccc4)c3Cl)C(=O)N=C2S1`, the inhibition is -14.8% (inactive).

Regarding `Cc1cc(NC(=O)c2cccs2)ncc1NC(=O)c1ccccc1F`, the inhibition is -50.5% (inactive).
